Source: PubChem BioAssay
SKBR3 24h inh = SK-BR-3 proliferation inhibitors | SK-BR-3 viability, CellTiter-Glo ATP luminescence, 24 h; stronger effect = lower value | viability, % at 10 µM | hit rate 0.47% among 41,000 | AID 847;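 active = viability at or below the median of all test compounds minus 3 SD, in both replicates if run twice, cut at about 45% in these data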;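 note: 100% = median untreated cell wells and 0% = median positive control drug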
MKP-1 inh = blocks human MKP-1 phosphatase activity | P28562 | recombinant MKP-1, OMFP hydrolysis fluorescence | inhibition, %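 (compounds tested at a single concentration somewhere between 10 and 100 µM)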 | hit rate 0.15% among 65,000;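 active = inhibition above about 50%, limit read from the data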;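 note: 0% = DMSO max control wells and 100% = wells with enzyme stopped by NaOH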
Target sequence (P28562 whole entry, looked up): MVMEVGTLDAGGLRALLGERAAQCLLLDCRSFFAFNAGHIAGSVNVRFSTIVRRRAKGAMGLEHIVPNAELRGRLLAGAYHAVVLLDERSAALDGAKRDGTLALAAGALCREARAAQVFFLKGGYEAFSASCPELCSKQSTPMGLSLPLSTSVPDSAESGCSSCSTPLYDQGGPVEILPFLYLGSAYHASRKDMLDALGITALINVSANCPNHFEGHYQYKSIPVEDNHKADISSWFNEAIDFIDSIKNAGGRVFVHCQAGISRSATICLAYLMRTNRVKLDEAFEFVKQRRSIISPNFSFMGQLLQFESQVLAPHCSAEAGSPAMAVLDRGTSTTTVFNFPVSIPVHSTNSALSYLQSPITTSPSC
Hsp90 block = displaces geldanamycin probe from tumor Hsp90. P07900. inhibition, % at 30 µM. hit rate 0.35% among 64,000. NCI-N417 lysate Hsp90, Cy3B-geldanamycin FP displacement;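 active = inhibition above 50%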;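 note: 0% = tracer plus lysate wells and 100% = tracer alone without lysate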
HER2 expr 66K = lowers expression of human Her2 kinase | P04626 | SKBR-3 HER2 protein level, AlphaScreen, 18-24 h; stronger effect = lower value | HER2 level % of control, % at 10 µM | hit rate 0.69% among 65,000 | AID 645;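 active = HER2 level under 5% of the carrier-only control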;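 note: 100% = DMSO carrier and 0% = 500 nM PU-H71 HSP90 inhibitor; lower value means stronger loss of Her2 protein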
Cdc25B inh = inhibitors of human Cdc25B phosphatase. P30305. recombinant Cdc25B, OMFP fluorescence Ex485/Em525. inhibition, %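 (compounds tested at 10 µM final in the well)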. hit rate 0.1% among 65,000. AID 368; in the data active = inhibition above about 50%
* = called active by the depositor; / = no result shown. Rows were chosen to be rich in hits. Some 1.5% of all compounds tested hit in one or more screens of this group.

SMILES	SKBR3 24h inh	MKP-1 inh	Hsp90 block	HER2 expr 66K	Cdc25B inh
COC(=O)C(C#N)c1nc2ccccc2nc1N1CCN(Cc2ccc3c(c2)OCO3)CC1 (stereo unspecified)	94	-29	-3	66	-4
NC(=O)c1oc2ccccc2c1NC(=O)c1ccco1	/	8	-2	36	3
Cc1cccc(C)c1NC(=O)C(c1ccccc1)N1CCN(C(=O)c2ccco2)CC1 (stereo unspecified)	89	2	-7	89	23
O=C(Cc1ccccc1)Nc1ccc2oc(-c3cccnc3)nc2c1	82	2	-2	108	-8
CCc1ccc(-c2nnn(CCC(=O)OC)n2)cc1	93	-10	103*	109	-7
CC#CCCCC(=O)Nc1cc(OC)nc(OC)n1	97	-2	-2	-24*	7
COc1ccc2nccc(C)c2c1	/	/	-1	/	/
CCc1nc(C)ccc1OCC(=O)NCCCN(C)C	87	-5	0	-28*	-7
O=C(NCC(=O)N(CCc1ccccc1)C(C(=O)NC1CCCCC1)c1ccncc1)c1ccco1 (stereo unspecified)	107	-11	-5	113	-2
COc1ccccc1-c1cc(C(F)(F)F)nc(S(=O)(=O)CCCC(=O)Nc2cc(C)on2)n1	97	-9	-1	-16*	-4
CNC(=O)[C@H]1O[C@@H](n2cnc3c(N)ncnc32)C(O)[C@H]1O (stereo partly specified)	/	/	22	/	/
COC(=O)C1Cc2c([nH]c3ccccc23)CN1 (stereo unspecified)	89	6	-6	-19*	-11
Nc1nc(SCc2ccc([N+](=O)[O-])cc2)c2ncn([C@@H]3O[C@H](CO)[C@H](O)C3O)c2n1 (stereo partly specified)	/	/	46	/	/
O=C(Cc1ccc(F)cc1)Nc1c2c(nn1-c1cccc(Cl)c1)CS(=O)C2 (stereo unspecified)	36*	-21	0	115	-18
CCCCOC(=O)C(C#N)c1nc2ccccc2nc1N1CCN(Cc2ccc3c(c2)OCO3)CC1 (stereo unspecified)	78	16	-3	-55*	-6
CC(N)(Cc1ccc(O)c(O)c1)C(=O)O (stereo unspecified)	/	/	54*	/	/
O=C(O)CC(NC(=O)COc1ccc(Cl)cc1Cl)C(=O)O (stereo unspecified)	125	-19	-3	119	-20
CC(=O)N1CCN=C1SCc1ccc(C)cc1	/	4	0	116	-2
CSC1=C(C#N)C2(CCCC2)C(C#N)=C(N)N1	95	-7	-4	89	9
O=C(Nc1ccc(F)cc1)N1CCN(c2nc3ccccc3s2)CC1	41*	-7	0	56	-12
Nc1ncnc2c1nc(Sc1ccc(Cl)cc1)n2C1OC2COP(=O)(O)O[C@@H]2[C@@H]1O (stereo partly specified)	/	/	3	/	/
CCOC(=O)c1c(C)oc2c1c(C(c1cccnc1)N1CCN(C)CC1)c(O)c1ccccc12 (stereo unspecified)	/	35	1	-16*	-25
Cc1cc2oc3c(c(=O)c2cc1C)C(c1cccc(Br)c1)N(Cc1ccco1)C3=O (stereo unspecified)	42*	16	2	26	5
CSc1ccccc1N=Cc1nc(-c2ccccc2)oc1O	/	2	-1	38	-24
Cc1ccc(Cl)cc1N1CCN(Cc2nc3c(c(=O)[nH]c(=O)n3C)n2CCc2ccccc2)CC1	/	30	1	45	-1
SMILES	SKBR3 24h inh	MKP-1 inh	Hsp90 block	HER2 expr 66K	Cdc25B inh
COc1cc(NCCCC(C)=NO)c2ncccc2c1	/	/	-6	/	/
COc1ccccc1NS(=O)(=O)c1ccc(OC)c(OC)c1	29*	-24	3	95	-3
Cc1ccc(Cl)cc1N1CCN(Cc2nc3c(c(=O)[nH]c(=O)n3C)n2Cc2ccccc2F)CC1	/	35	-4	3.2*	2
O=C1NCCCC2c3cc(O)c4ccccc4c3OC12N1CCCCC1 (stereo unspecified)	5.1*	40	95*	67	46
COc1ccc(NC(=O)c2cnc3ccccn3c2=O)cc1OC	/	14	4	123	-5
Cc1cc(N2CCC3(CC2)OCCO3)n2nc(C)c(-c3ccc(Cl)cc3)c2n1	/	12	-2	-19*	-6
CC12CCC(C(=O)N3CCN(c4ccccc4)CC3)(CC1=O)C2(C)C (stereo unspecified)	123	-24	0	100	-3
CCCn1c(=O)n(C)c(=O)c2c3oc(=O)c(NC(=O)c4ccc(F)cc4)cc3[nH]c21	/	-1	-5	46	-5
COC(=O)/C=C/S(=O)(=O)c1ccc(NC(C)=O)cc1	2.1*	7	-3	-20*	-2
Cc1ccccc1OCCCC(=O)Nc1nccs1	/	11	0	-20*	1
COc1ccccc1-c1c(C)nn2c(N3CCC4(CC3)OCCO4)cc(C)nc12	/	2	0	114	8
CC1(NCC(O)COc2cccc3[nH]ccc23)CCC(C(C)(C)NC(=O)CBr)CC1 (stereo unspecified)	/	/	-1	/	/
CC1CCCCC1NS(=O)(=O)c1ccc(S(=O)(=O)NCc2ccncc2)cc1 (stereo unspecified)	94	81*	-1	104	-16
CC1CCN(Cc2nc3c(c(=O)n(C)c(=O)n3C)n2CCN2CCOCC2)CC1	97	-2	/	102	-14
C#CCOC(=O)CCC(=O)Nc1cc(OC)nc(OC)n1	98	-2	-3	106	-3
CCCc1cc(NCCN2CCOCC2)n2c(nc3ccccc32)c1C#N	105	-23	2	122	0
CC(C)(C)NCC(O)COc1nsnc1N1CCOCC1 (stereo unspecified)	/	/	2	/	/
Cc1c(CCC#N)c(N2CCN(C3CCCCC3)CC2)n2c(nc3ccccc32)c1C#N	6.0*	-3	-2	-16*	24
COc1cc(OC)cc(-n2nc(C(=O)NCCCN3CCOCC3)c3ccccc3c2=O)c1	/	-3	-1	90	76*
Cc1ccc(-c2csc3ncnc(Sc4nnc(CN5CCCCCC5=O)o4)c23)cc1	/	32	-3	-25*	-15
CCOC(=O)CSc1nnc(-c2ccc(NS(=O)(=O)c3ccc(C)cc3)cc2)o1	/	5	-3	-1.4*	-1
CCOc1cc(C2C(C#N)=C(N)Oc3n[nH]c(-c4ccccc4)c32)ccc1O (stereo unspecified)	80	14	1	98	65*
COc1ccc(OC)c(C2C3=C(CCCC3=O)Nc3nc4ccccc4n32)c1 (stereo unspecified)	70	8	1	60	3
C[C@@](Cc1ccc(O)c(O)c1)(NN)C(=O)O	97	6	31	110	8
N#CC1=C(c2ccccc2)N=P(N2CCOCC2)(N2CCOCC2)N=C1N1CCOCC1	110	3	/	/	-6
Cc1cc(C)c(O)c(-c2cc(C(=O)Nc3ccc(S(=O)(=O)N4CCOCC4)cc3)[nH]n2)c1	67	32	8	-11*	9
CCCCN(C)S(=O)(=O)c1ccc(C(=O)Nc2nnc(CSC)o2)cc1	43*	-6	-1	86	-1
O=S(=O)(Nc1ccc(-c2nc3cccnc3s2)cc1)c1cccs1	/	9	-6	100	-34
CCOC(=O)C1Cc2c([nH]c3ccccc23)C(C)N1 (stereo unspecified)	97	-14	-2	60	-19
COc1ccccc1C(CC(=O)Nc1nccs1)c1ccco1 (stereo unspecified)	90	-17	-9	-17*	-4
